Experimental data published in ChEMBL document CHEMBL1961873, “Compounds: GSK PKIS; Assays: Nanosyn kinase panel” (2012).

Assays:
[1] = target: Serine/threonine-protein kinase MARK2 (Homo sapiens) (UniProt Q7KZI7); settings: at 1 µM
[2] = target: PAS domain-containing serine/threonine-protein kinase (Homo sapiens) (UniProt Q96RG2); settings: at 0.1 µM
[3] = target: PAS domain-containing serine/threonine-protein kinase (Homo sapiens) (UniProt Q96RG2); settings: at 1 µM
[4] = target: Phosphorylase b kinase gamma catalytic chain, skeletal muscle/heart isoform (Homo sapiens) (UniProt Q16816); settings: at 0.1 µM
[5] = target: Phosphorylase b kinase gamma catalytic chain, skeletal muscle/heart isoform (Homo sapiens) (UniProt Q16816); settings: at 1 µM
[6] = target: T1, Phosphorylase b kinase gamma catalytic chain, liver/testis isoform (Homo sapiens) (UniProt P15735); settings: at 0.1 µM
T1 sequence (whole entry): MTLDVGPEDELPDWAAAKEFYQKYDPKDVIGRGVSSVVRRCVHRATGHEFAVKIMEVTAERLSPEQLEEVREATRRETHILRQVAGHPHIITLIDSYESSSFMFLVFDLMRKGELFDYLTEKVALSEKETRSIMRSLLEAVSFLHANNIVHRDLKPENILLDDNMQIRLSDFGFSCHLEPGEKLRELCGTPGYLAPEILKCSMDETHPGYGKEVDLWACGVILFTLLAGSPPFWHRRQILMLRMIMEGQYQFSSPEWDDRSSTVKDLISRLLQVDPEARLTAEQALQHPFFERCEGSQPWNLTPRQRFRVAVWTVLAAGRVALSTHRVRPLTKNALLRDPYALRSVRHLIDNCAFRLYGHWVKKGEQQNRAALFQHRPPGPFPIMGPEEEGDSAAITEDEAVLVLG

[7] = target: T1, Phosphorylase b kinase gamma catalytic chain, liver/testis isoform (Homo sapiens); settings: at 1 µM
[8] = target: Serine/threonine-protein kinase pim-1 (Homo sapiens) (UniProt P11309); settings: at 0.1 µM
[9] = target: Serine/threonine-protein kinase pim-1 (Homo sapiens) (UniProt P11309); settings: at 1 µM
[10] = target: Serine/threonine-protein kinase pim-2 (Homo sapiens) (UniProt Q9P1W9); settings: at 0.1 µM;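 also: reported value is the mean percent inhibition of PIM2, measured in the GSK PKIS kinase inhibitor set screen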
Sequence of Serine/threonine-protein kinase pim-2 (Homo sapiens) (Q9P1W9 whole entry, looked up): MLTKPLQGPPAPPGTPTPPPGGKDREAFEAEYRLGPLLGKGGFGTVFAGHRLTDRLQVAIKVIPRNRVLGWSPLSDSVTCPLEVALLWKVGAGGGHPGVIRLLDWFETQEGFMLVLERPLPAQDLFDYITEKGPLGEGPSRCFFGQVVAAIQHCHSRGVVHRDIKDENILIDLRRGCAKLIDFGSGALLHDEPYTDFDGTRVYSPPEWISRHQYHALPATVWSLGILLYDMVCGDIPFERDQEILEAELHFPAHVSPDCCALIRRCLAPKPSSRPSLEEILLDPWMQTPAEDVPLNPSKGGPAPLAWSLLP

Sequence of Serine/threonine-protein kinase MARK2 (Homo sapiens) (Q7KZI7 whole entry, the tested form may be a part): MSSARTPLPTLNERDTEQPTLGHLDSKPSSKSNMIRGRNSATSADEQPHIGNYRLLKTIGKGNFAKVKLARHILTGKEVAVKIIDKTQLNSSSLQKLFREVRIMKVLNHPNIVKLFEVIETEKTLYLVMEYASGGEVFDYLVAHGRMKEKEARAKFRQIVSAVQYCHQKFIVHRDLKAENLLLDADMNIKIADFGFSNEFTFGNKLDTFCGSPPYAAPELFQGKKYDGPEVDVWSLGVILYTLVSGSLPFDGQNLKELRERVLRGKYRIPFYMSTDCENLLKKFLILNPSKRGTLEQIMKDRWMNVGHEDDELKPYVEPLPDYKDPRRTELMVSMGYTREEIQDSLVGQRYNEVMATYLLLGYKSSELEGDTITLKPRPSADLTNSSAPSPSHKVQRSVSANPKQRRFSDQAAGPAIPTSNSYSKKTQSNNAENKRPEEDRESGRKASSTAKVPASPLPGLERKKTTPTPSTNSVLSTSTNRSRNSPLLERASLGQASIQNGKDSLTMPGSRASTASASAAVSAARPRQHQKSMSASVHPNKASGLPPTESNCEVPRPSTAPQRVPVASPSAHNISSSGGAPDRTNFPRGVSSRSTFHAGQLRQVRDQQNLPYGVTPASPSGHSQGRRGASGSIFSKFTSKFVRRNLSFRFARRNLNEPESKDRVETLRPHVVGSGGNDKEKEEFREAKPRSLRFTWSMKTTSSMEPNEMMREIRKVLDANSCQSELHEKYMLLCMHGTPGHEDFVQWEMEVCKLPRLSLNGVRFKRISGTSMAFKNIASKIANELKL
Sequence of PAS domain-containing serine/threonine-protein kinase (Homo sapiens) (Q96RG2 whole entry, the tested form may be a part, canonical isoform): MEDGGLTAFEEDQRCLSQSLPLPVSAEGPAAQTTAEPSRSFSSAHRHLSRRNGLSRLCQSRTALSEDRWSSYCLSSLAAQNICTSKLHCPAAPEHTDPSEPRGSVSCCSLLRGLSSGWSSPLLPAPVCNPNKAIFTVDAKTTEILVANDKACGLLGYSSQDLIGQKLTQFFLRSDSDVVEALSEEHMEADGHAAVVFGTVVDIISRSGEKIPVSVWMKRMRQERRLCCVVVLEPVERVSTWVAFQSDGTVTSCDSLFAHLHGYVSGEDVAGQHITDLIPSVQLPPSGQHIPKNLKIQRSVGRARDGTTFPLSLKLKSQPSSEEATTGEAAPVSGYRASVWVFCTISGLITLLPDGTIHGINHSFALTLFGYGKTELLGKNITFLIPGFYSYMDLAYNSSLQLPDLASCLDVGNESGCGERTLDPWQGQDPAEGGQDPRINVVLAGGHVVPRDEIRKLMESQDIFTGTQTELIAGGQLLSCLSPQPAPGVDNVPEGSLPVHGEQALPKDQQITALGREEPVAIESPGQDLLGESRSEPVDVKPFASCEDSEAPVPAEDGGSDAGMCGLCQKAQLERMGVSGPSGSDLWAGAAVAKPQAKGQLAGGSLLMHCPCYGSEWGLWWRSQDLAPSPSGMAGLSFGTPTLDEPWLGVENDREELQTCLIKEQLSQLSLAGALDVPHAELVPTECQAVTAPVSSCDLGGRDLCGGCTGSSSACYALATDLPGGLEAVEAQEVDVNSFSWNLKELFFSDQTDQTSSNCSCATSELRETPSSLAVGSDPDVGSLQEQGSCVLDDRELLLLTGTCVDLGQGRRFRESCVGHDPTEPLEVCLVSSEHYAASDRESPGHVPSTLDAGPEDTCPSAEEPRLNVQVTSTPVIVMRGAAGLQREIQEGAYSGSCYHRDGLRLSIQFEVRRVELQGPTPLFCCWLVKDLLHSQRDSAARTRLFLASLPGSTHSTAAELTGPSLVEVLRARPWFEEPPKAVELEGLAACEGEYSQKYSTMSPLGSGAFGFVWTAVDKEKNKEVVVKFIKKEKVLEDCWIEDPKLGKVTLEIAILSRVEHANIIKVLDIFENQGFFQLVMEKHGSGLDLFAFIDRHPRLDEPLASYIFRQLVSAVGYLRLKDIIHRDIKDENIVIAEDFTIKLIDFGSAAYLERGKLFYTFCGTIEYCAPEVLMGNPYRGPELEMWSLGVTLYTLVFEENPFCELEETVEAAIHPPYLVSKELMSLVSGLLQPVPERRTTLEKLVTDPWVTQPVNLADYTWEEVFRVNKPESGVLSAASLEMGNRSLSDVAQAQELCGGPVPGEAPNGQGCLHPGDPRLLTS
Sequence of Serine/threonine-protein kinase pim-1 (Homo sapiens) (P11309 whole entry, looked up): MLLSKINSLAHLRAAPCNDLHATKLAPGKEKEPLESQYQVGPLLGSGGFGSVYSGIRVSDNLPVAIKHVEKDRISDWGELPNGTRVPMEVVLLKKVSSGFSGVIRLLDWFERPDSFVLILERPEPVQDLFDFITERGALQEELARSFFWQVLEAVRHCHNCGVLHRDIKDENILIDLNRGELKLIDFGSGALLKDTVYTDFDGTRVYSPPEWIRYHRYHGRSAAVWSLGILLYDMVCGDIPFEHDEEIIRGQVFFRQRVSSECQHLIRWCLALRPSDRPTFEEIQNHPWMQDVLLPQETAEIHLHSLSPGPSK
Sequence of Phosphorylase b kinase gamma catalytic chain, skeletal muscle/heart isoform (Homo sapiens) (Q16816 whole entry, looked up, canonical isoform): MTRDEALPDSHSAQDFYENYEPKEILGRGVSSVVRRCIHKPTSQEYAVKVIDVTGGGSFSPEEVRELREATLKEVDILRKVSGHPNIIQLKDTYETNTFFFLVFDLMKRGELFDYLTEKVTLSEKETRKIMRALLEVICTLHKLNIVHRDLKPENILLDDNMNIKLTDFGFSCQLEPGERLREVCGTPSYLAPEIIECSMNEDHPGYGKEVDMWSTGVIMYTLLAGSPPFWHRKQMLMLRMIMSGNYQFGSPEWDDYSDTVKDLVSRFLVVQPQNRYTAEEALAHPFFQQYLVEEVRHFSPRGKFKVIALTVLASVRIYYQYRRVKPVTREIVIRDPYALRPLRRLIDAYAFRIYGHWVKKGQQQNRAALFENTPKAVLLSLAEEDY

Compound	inhibition [1] [%]	inhibition [2] [%]	inhibition [3] [%]	inhibition [4] [%]	inhibition [5] [%]	inhibition [6] [%]	inhibition [7] [%]	inhibition [8] [%]	inhibition [9] [%]	inhibition [10] [%]
C[C@@H](Oc1cc(-n2cnc3ccc(OC4CCN(C)CC4)cc32)sc1C(N)=O)c1ccccc1Cl	9.93	-0.56	0.38	2.08	5.16	5.55	4.86	16.1	65.3	-4.35
Fc1ccc(-c2ncn(CCCN3CCOCC3)c2-c2ccncc2)cc1	2.44	0.57	0.36	1.86	2.09	-0.42	-2.63	-0.06	-0.27	0.24
COc1ccc2cc(-c3c(-c4ccncc4)nc(-c4ccc([S+](C)[O-])cc4C)n3C)ccc2c1 (stereo not given)	-1.74	-0.31	-0.06	-0.07	0.13	-1.33	-1.4	0.66	0.72	-0.27
C/C(Nc1ccc(S(N)(=O)=O)cc1)=C1/C(=O)Nc2ccccc21	18.6	-1.08	-1.37	5.53	29.9	-0.73	19.6	0.43	2.86	0.75
c1ccc(Oc2ccc(Nc3ncc(-c4ccccc4)o3)cc2)cc1	0.42	-0.25	0.08	0.99	2.96	1.62	0.32	0.45	0.21	0.31
COc1ccc(-c2ccc3c(NC(=O)C4CC4)n[nH]c3n2)cc1	-0.61	0.2	2.17	5.12	7.79	0.93	5.44	-0.29	-0.78	-0.37
COc1cc(Nc2ncc3c(C)nc(-c4cccc(Oc5ccccc5)c4)n3n2)cc(OC)c1OC	5.64	0.54	-0.72	-0.01	5.67	2.66	-0.4	0.91	1.16	0.23
COc1cc(Nc2ncc(-c3ccccc3)o2)cc(OC)c1OC	15.6	0.63	-0.67	3.23	20.9	-2.9	-2.15	0.68	2.12	0.06
CCN(CC)Cc1ccc(Nc2nccc(-c3cnn4ncccc34)n2)cc1	16.2	-0.55	-0.46	6.04	28.2	5.93	15.3	2.49	23	-3.66
CN(c1ccc(NC(=O)Nc2c(Cl)cccc2Cl)cc1)c1ccnc(Nc2cccc(CS(C)(=O)=O)c2)n1	2.99	0.68	2.77	2.51	8.06	2.8	6.5	-0.26	0.34	0.03
CN(C)c1ccc2c(c1)/C(=C/Nc1ccc(S(N)(=O)=O)cc1)C(=O)N2	18.6	-0.32	-0.69	15.3	49.3	2.06	13.8	1.26	1.23	0.23
NS(=O)(=O)c1ccc(N/N=C2\C(=O)Nc3ccc(C(=O)NCCCn4ccnc4)cc32)cc1	9.93	0.17	2.55	9.94	25.8	3.91	10	2.53	15.6	0.82
CCS(=O)(=O)c1ccc(OC)c(Nc2ncc(-c3ccccc3Cl)o2)c1	-0.17	1.42	0.93	1.33	1.36	1.67	0.7	-0.02	1.67	-0.56
Fc1ccc(-c2ncn(C3CCNCC3)c2-c2ccnc(Oc3ccc(Oc4ccccc4)cc3)n2)cc1	4.07	-2.03	-0.39	0.96	-5.23	5.51	6.26	0.09	0.87	-0.33
CNC(=O)c1cncc(/C=C/c2c(C)cccc2C)c1	0.9	1.4	0.92	0.1	-0.59	2.11	0.8	0.92	1.36	-4.04
CCc1cccc(CC)c1/C=C/c1cncc(C(=O)NC)c1	1.59	0.55	-0.71	0.98	3.16	3.56	0.53	1.04	1.26	-0.07
NCc1ccc(-n2c(-c3nonc3N)nc3cnccc32)cc1	23.4	0	2.53	7.71	16	6.79	4.79	34.4	82.8	8.18

Compound	inhibition [1] [%]	inhibition [2] [%]	inhibition [3] [%]	inhibition [4] [%]	inhibition [5] [%]	inhibition [6] [%]	inhibition [7] [%]	inhibition [8] [%]	inhibition [9] [%]	inhibition [10] [%]
NC(=O)Cc1ccccc1Oc1nccc(-c2c(-c3ccc(F)cc3)ncn2C2CCNCC2)n1	2.22	0.15	-0.7	4.43	6.28	2.61	0.83	0.4	0.97	0.18
C#Cc1cccc(Nc2ncnc3ccc(OCCCCNCCS(C)(=O)=O)cc23)c1	2.74	0.02	4.19	5.74	19	5.8	6.86	6.27	39.5	-2.91
Fc1ccc(-c2ncn(C3CCNCC3)c2-c2ccnc(Oc3ccc4c(c3)OCO4)n2)cc1	2.68	0.16	1.32	6.43	6.48	7.66	5.8	0.83	2.07	-0.04
CS(=O)(=O)CCNCc1ccc(-c2ccc3ncnc(Nc4ccc(OCc5ccccc5)c(Br)c4)c3c2)o1	-0.56	-0.29	0.16	7	3.21	5.03	4.55	-0.99	-0.09	-3.07
NS(=O)(=O)c1ccc(Nc2cc(-c3ccc(O)c(F)c3)n[nH]2)cc1	7.38	-0.77	-1.58	-0.19	16	-5.86	-3.66	-1.13	0.95	-0.39
Nc1nccc(-c2c(-c3ccc(F)cc3)ncn2C2CCC(O)CC2)n1 (stereo not given)	2.02	-0.7	-1.02	-1.17	0.55	-4.04	-5.93	-0.95	-1.37	1.27
COc1ccc(C2=C(N3CCc4ccccc43)C(=O)NC2=O)cc1	1.74	0.07	-0.29	3.26	6.35	7.25	4.69	0.52	4.09	0.18
COc1ccc2ncn(-c3cc(O[C@H](C)c4ccccc4Cl)c(C(N)=O)s3)c2c1	0.49	-0.21	0.54	5.98	7.62	6	5	-0.74	3.29	-3.96
CN(C)CCOc1ccc(-c2cc(-c3ccc4c(c3)CCC4=NO)c(-c3ccncc3)o2)cc1	0.33	1.53	1.21	1.83	5.45	-1.99	-1.19	0.55	0.18	-0.09
O=C(Nc1n[nH]c2nc(-c3ccc(O)cc3)c(Br)cc12)C1CC1	5.24	0.21	0.71	7.64	10.7	6.68	7.34	19.7	65.5	45.5
Fc1ccc(-c2c(-c3ccncc3)nc3n2CCS3)cc1	1.79	-0.68	-0.44	4.14	4.63	1.99	3.28	-0.78	0.06	-3.15
CCc1nccc2c1nc(-c1nonc1N)n2CC	1.67	0.71	0.86	3.65	1.98	-0.2	-2.03	0.32	1.23	0.4
NC(=O)c1ccc(Oc2nccc(-c3c(-c4ccc(F)cc4)ncn3C3CCNCC3)n2)cc1	4.02	-1.25	-0.29	3.06	5.58	5.89	5.72	0.9	1.7	-0.5
Cc1ccc(NC(=O)c2ccoc2)cc1-c1ccc(C(=O)NCC2CC2)cc1	-0.97	1.03	0.47	3.88	1.73	3.37	3.24	0.53	0.47	-0.3
NS(=O)(=O)c1ccc(N/N=C2\C(=O)Nc3ccc(-c4cnco4)cc32)cc1	16.6	0.16	4.38	5.17	27.9	1.94	4.44	4.65	38.9	-0.37
C[C@@H](Oc1cc(-n2cnc3ccc(OCC4CCN(C)CC4)cc32)sc1C(N)=O)c1ccccc1Cl	19.7	-0.74	3.45	2.43	10.2	8.59	9.94	18.5	70	0.64
COc1cc2ncn(-c3cc(OCc4ccccc4C(F)(F)F)c(C(C)=O)s3)c2cc1OC	1.04	0.79	1	2.96	2.39	4.43	4.18	-0.09	0.89	0.28
